High-throughput results deposited in PubChem BioAssay by several laboratories.
A selection: hits, their analogues and other compounds. The true share with any hit is near 27%.
CYP2C19 inh = blocks human cytochrome P450 2C19; CYP2C19 Supersomes, luciferin-H EGE luminescence, 30 min; inhibition, % at 5 µM; 96,000 compounds, 21% hits; AID 778;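 active = CYP2C19 inhibition above a set limit at 5 µM in the primary screen, cut at about 50% in these data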
CYP2C9 inh = blocks human cytochrome P450 2C9; 96,000 compounds, 20% hits; CYP2C9 Supersomes, luciferin-H conversion, luminescence; inhibition, % at 5 µM; P11712;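 active = blocking of liver enzyme CYP2C9 beyond about 50% at 5 µM, limit read from the data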
Target sequence (P11712 whole entry, looked up): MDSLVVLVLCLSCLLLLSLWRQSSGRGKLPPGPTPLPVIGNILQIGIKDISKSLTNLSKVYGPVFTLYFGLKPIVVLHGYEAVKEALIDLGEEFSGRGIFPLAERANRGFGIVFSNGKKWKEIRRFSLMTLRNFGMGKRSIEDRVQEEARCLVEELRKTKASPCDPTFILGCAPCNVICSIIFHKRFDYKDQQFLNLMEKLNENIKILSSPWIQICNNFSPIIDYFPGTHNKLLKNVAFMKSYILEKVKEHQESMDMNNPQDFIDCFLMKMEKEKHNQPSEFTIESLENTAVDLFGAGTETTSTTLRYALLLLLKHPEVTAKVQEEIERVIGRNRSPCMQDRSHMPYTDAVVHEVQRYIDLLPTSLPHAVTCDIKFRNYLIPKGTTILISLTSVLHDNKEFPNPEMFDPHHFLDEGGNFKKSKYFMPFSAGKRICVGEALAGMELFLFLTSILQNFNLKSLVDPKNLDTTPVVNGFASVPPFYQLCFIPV
Cav3 T inh = blocks human Cav3.2 T-type calcium channel; Cav3.2-expressing cells, Fluo-4 calcium fluorescence FDSS; active compounds read low; 100,000 compounds, 4% hits; B-score at 10 µM; AID 449739;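 active = single-dose well whose peak fluorescence ratio is a statistical outlier from its plate by either plate-standardised score or position-corrected B-score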
CYP2C19 activ = cytochrome P450 2C19 (human) activation. AID 1025. P33261. activation factor at 5 µM. recombinant CYP2C19, luciferin-H EGE luminescence; active compounds read high; 0 = fully inhibited enzyme, 1 = untreated enzyme. 96,000 tested, under 10 active;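 active = activation factor of at least 2 at 5 µM in the primary screen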
CYP2C9 act = activators of human CYP2C9; 96,000 compounds, 1.4% hits; P11712; activation factor at 5 µM; recombinant CYP2C9, luciferin-H conversion, luminescence; active compounds read high; factor 1 = untreated enzyme, 0 = blocked;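 active = activation factor of 2 or more for CYP2C9 at a 5 µM dose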
Of the large screens only hits and unclear results are named; the others gave an inactive call.

CCOc1cc(NC(=O)c2ccco2)c(OCC)cc1NC(=O)CCc1ccc(OC)cc1	none (no result: Cav3 T inh)
N#Cc1nc(COc2ccc(Cl)cc2)oc1NCc1ccc2c(c1)OCO2	CYP2C19 inh 65, CYP2C9 inh 84
COc1ccc(NC(=O)c2oc3ccccc3c2NC(=O)C2CC2)cc1	none
O=c1c2c3nc4ccccc4nc3n(-c3cccc(F)c3)c2ncn1Cc1ccc2c(c1)OCO2	none (no result: Cav3 T inh)
O=C(O)C[C@H]1c2cc(F)ccc2S(=O)(=O)N1C1CCCC1	none (no result: CYP2C19 inh, CYP2C9 inh, CYP2C19 activ, CYP2C9 act)
CC(C)(C)c1ccccc1NC(=O)c1ccco1	CYP2C19 inh 53
COc1ccc(-c2nc(-c3cccc(C)c3)[nH]c(=O)c2C#N)cc1	CYP2C9 inh 52
CC(C)CNC(=O)NC(=O)COc1ccc(C=O)cc1	CYP2C19 inh 95, CYP2C9 inh 83
CCc1ccc2[nH]c(=O)c(CN(CCN3CCOCC3)C(=O)Nc3ccccc3F)cc2c1	CYP2C9 inh 51.9
CCCSc1ncc(Cl)c(C(=O)Nc2ccc(S(=O)(=O)N3CC(C)OC(C)C3)cc2)n1 (centres undefined)	CYP2C19 inh 53.8, CYP2C9 inh 86.3
COc1ccccc1NC(=O)c1nn(-c2cccc(C(F)(F)F)c2)ccc1=O	CYP2C9 act 2.7 (no result: Cav3 T inh)
COc1ccc(C)cc1NC(=O)CN1CCN(c2ccc(F)cc2)CC1	CYP2C19 inh 78
COc1ccc(/C=C(\NC(=O)c2ccccc2)C(=O)N/N=C/c2ccncc2)cc1	none (no result: CYP2C19 inh, CYP2C19 activ)
Cc1sc2nc(C(C)C)nc(SCC(=O)NCc3ccco3)c2c1C	CYP2C19 inh 77.6, CYP2C9 inh 82.2
CC1(C)CC(=O)c2c(oc3cc(O)c(O)cc23)C1	CYP2C9 act 3.2
CCN(CC)C(=O)CSc1nnc([C@@H](N)Cc2ccccc2)o1	none
Cc1cccc(N2CCN(S(=O)(=O)c3cnc[nH]3)CC2)c1C	CYP2C19 inh 98.3, CYP2C9 inh 96.7 (no result: Cav3 T inh)
CSc1nnc(-c2cccc(C)c2)n1N	none
CCOC(=O)c1nn(-c2ccccc2F)c(C)c1C(C)=O	CYP2C19 inh 98.3
CCC(COC(=O)Nc1cccc(C)c1C)NC(=O)OCC(C)C (centres undefined)	CYP2C19 inh 96
CC(=O)N(Cc1cc(=O)[nH]c2ccccc12)c1ccc(C)cc1	CYP2C19 inh 51, CYP2C9 inh 64
CCCCn1nnnc1SCC(=O)N1CCCC1	none
COc1ccc(OC)c(C2C(C#N)=C(N)Oc3cc(N)ccc32)c1 (centres undefined)	CYP2C19 inh 94, CYP2C9 inh 92
COc1ccc(Cn2c(N)c(C#N)c3nc4ccccc4nc32)cc1OC	CYP2C19 inh 90.4, CYP2C9 inh 66.9
CCc1c(C)nc(N)n2c(SCC(=O)Nc3ccccc3)nnc12	none
N#CCSc1ccsc1C(=O)Nc1ccc(F)cc1	CYP2C19 inh 53
CCOc1ccc(N(CC(=O)NCc2ccccc2)S(C)(=O)=O)cc1	CYP2C19 inh 50.3
CC(C)NC(=O)c1cc2cc(Br)ccc2oc1=O	CYP2C19 inh 61.3, CYP2C9 inh 50.0
COc1cccc(NC(=O)CSc2nc3c(c(-c4ccco4)c2C#N)CCCC3)c1	CYP2C9 inh 53
CC(NC(=O)c1cccc(F)c1)C(c1cccs1)N1CCN(C)CC1 (centres undefined)	none
O=C(/C=C/c1cccs1)NC(=S)NNC(=O)Cc1cccs1	Cav3 T inh -4.2 (no result: CYP2C19 inh, CYP2C9 inh, CYP2C19 activ, CYP2C9 act)
CN(C)C(=O)c1cn(N(C)c2ncc(C(F)(F)F)cc2Cl)c(=O)c2ccccc12	CYP2C19 inh 53, CYP2C9 inh 80
CC(C)OC(=O)C1=C2SCC(=O)N2C(N)=C(C#N)C1	CYP2C19 inh 76
Cc1cccc(N2CC(C(=O)Nc3ccc4c(c3)OCO4)CC2=O)c1C (centres undefined)	none
O=C(CCN1C(=O)C2C3C=CC(C3)C2C1=O)N1CCN(c2ccccn2)CC1 (centres undefined)	none (no result: CYP2C19 inh, CYP2C9 inh, CYP2C19 activ, CYP2C9 act)
Cc1cc(OCCSc2nnc(-c3cccs3)n2C)ccc1Cl	CYP2C19 inh 62.0
O=C(O/N=C/C1=C(Cl)c2ccccc2CC1)c1ccc(F)cc1	none
COc1ccc(S(=O)(=O)N2CCCCC2C(=O)O)cc1 (centres undefined)	none (no result: CYP2C19 inh, CYP2C9 inh, CYP2C19 activ, CYP2C9 act)
Cc1ccccc1N(CC(=O)NC1CCCC1)C(=O)c1oc(C(C)(C)C)cc1C	none
COc1cc(OC)cc(C(=O)NCc2n[nH]c(=S)n2-c2ccccc2)c1	CYP2C19 inh 64.4
CN(C)c1cccc(C(=O)OCc2cc(=O)oc3cc(O)ccc23)c1	CYP2C19 inh 57, CYP2C9 inh 79
CCC1CCCCN1C1Sc2ccc(C(=O)OC)cc2NC1=O (centres undefined)	none
CCSC1=C(C#N)C(c2ccc(C)s2)CC(=O)N1 (centres undefined)	CYP2C19 inh 69.1, CYP2C9 inh 51.8
CCCOC(=O)C1C2C=C[C@]3(CN(CCc4ccccc4)C(=O)[C@H]13)O2 (some centres undefined)	none
CC(=O)Nc1ccc(C(=O)CSc2nnnn2C(C)C)cc1	none
COc1ccc(N2CCCn3c2nc2c3c(=O)n(Cc3ccc(F)cc3)c(=O)n2C)c(OC)c1	none (no result: Cav3 T inh)
COc1ccccc1CN(CC(=O)NCc1ccco1)C(=O)CNS(=O)(=O)c1ccccc1	none
CCn1c(COc2ccccc2C)nnc1SCC(=O)NC1CCCC1	none
COC(=O)CN(Cc1ccco1)S(=O)(=O)c1ccccc1	none
N#Cc1c(N2CCCCC2)nc(N)c2c(N)nc3c(c12)CC(c1ccccc1)O3 (centres undefined)	CYP2C9 inh 63.9
CCOC(=O)c1ccccc1-c1csc(NS(=O)(=O)c2ccc(Cl)cc2)n1	CYP2C9 inh 99, Cav3 T inh -9.2
O=C1NC2=C(C(=O)c3ccccc32)C(c2ccccc2)N1 (centres undefined)	none
COc1cccc(Cn2cccc(NC(=O)Nc3ccc(C#N)cc3)c2=O)c1	none
CC(C)Nc1nc(Cl)nc(NNC(=O)C(C)Oc2ccccc2)n1 (centres undefined)	none
O=C(Cn1c(C(=O)NCC2CCCO2)cc2sccc21)c1ccccc1 (centres undefined)	CYP2C9 inh 51.1
CC1=C(C)/C(=N\OS(=O)(=O)c2ccccc2)C=CC1=O	none
COCCNC(=S)NNC(=O)c1ccco1	none
Cc1nc2cc(Cl)c(Cl)cc2nc1C	none
Cc1cccc(NC(=O)C23CCC(C)(C2Br)C3(C)C)c1 (centres undefined)	Cav3 T inh -5.42
O=C(Nc1cccn(Cc2c(Cl)cccc2Cl)c1=O)c1c(Cl)cccc1Cl	Cav3 T inh -6.5
CCOC(=O)c1ccc(NC(=S)Nc2ccccn2)cc1	none
CC(C)c1ccc(NC(=O)C2C3C=CC4(CN(CCCN5CCOCC5)C(=O)C24)O3)cc1 (centres undefined)	none
c1ccc(-c2nc3ccccc3nc2N2CCOCC2)cc1	CYP2C19 inh 52
CC(C)CC(c1nnnn1Cc1ccco1)N1CCN(C2CCCC2)CC1 (centres undefined)	none
